MITF TRPM1 HTS – activators of MITF-driven TRPM1 promoter activity in SK-MEL-5 cells | hit rate 0.75% among 300,000 | activation, % at 12.5 µM | SK-MEL-5 TRPM1-promoter luciferase, 24 h; % of positive control, neutral wells = 0;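 active = mean activation of at least 80% with every replicate also reaching 80%; inconclusive = mean reaches 80% but some replicate falls short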;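 note: 0% = neutral control wells and 100% = parthenolide positive control wells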
SMARCA2 act – activators of SMARCA2 function; MG213 cells, MMTV-luciferase reporter, dexamethasone, overnight; activation, % at 9.1 µM; hit rate 1% among 370,000; AID 652017; in the data active = activation above about 7.8%;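 note: 0% = vehicle wells and 100% = reference activator wells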
Wnt bcat act – activators of Wnt/beta-catenin signaling; Wnt/beta-catenin reporter cell assay, activator, plate reader; hit rate 1.2% among 300,000; activation, % at 9.35 µM; AID 743398; in the data active = activation above about 30%, passing the limit was not always enough; inconclusive = no clear call, values can overlap the other calls;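 note: 0% = neutral control wells and 100% = positive control wells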
FGF22 binding – FGF22 (human) thermal shift binding; Q9HCT0; hit rate 1.5% among 340,000; activity (Tm shift, normalised), % at 9.99 µM; recombinant FGF22 thermal shift, SYPRO orange fluorescence; percent of sucrose octasulfate shift, DMSO zero;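 active = mean Tm shift, scaled 0 neutral to 100 positive control, at about 1.3% or above, every replicate too, limit read from the data; inconclusive = no clear call, values can overlap the other calls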
MLL AF4-AF9 inh – MLL-AF4/AF9 protein interaction inhibition | AlphaScreen, biotin-AF4 peptide binding to FLAG-AF9 | inhibition, % at 10 µM | hit rate 0.47% among 350,000;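 active = every replicate reaching a set inhibition limit, whatever the replicate mean, cut at about 25% in these data; inconclusive = mean inhibition reaches that limit but some replicates miss it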;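 note: 0% = plate neutral control median and 100% = total signal loss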
Target sequence (P42568 whole entry, looked up): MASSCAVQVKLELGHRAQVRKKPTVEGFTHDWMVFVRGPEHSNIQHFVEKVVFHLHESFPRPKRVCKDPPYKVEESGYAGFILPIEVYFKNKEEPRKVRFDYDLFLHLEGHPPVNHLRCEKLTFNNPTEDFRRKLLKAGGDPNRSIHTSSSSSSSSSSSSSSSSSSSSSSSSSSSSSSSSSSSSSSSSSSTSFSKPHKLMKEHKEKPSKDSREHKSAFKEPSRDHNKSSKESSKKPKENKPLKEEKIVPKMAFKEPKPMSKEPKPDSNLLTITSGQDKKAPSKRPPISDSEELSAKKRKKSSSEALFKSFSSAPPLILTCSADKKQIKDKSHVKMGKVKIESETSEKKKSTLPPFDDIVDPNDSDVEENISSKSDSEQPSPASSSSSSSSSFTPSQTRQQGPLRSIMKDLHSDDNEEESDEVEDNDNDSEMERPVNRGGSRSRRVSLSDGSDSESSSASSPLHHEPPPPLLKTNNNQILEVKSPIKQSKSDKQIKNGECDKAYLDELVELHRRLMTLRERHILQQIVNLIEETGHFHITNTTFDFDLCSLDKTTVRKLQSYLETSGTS
esBAF inh – inhibitors of esBAF chromatin remodeling in mouse ES cells; Bmi1-luciferase knock-in reporter, 24 h; 100% = twice the neutral-well signal; reporter increase, % at 12.5 µM; hit rate 2% among 350,000; AID 602393; in the data active = activation above about 40%; inconclusive = no clear call, values can overlap the other calls;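 note: 0% = median of the plate's neutral control wells and 100% = double that signal; a rise in the Bmi1 reporter signal indicates esBAF inhibition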
Numbers without * were called inactive; ? = inconclusive; . = not tested or not shown. Shown are actives, neighbours in structure and some others; about 4.3% of the full set was active somewhere.

SMILES | MITF TRPM1 HTS | SMARCA2 act | Wnt bcat act | FGF22 binding | MLL AF4-AF9 inh | esBAF inh
CCC(=O)N1C[C@H](C)[C@@H](OC)CN(C)C(=O)c2cc(NC(=O)C3CCCCC3)ccc2OC[C@H]1C | . | . | . | 0 | -1 | 3
CCS(=O)(=O)Nc1ccc2c(c1)C(=O)N(C)C[C@H](OC)[C@@H](C)CN(Cc1nccs1)[C@@H](C)CO2 | . | . | . | 0 | -2 | 2
CC(O)C(NS(=O)(=O)c1ccc(Cl)cc1)C(=O)OCC(=O)Nc1cccnc1Cl (stereo unspecified) | 1 | -2 | -1 | . | . | .
O=C(Nc1ccc2c(c1)CCC2)Nc1ccc2c(c1)OCO2 | 64 | 5 | 50* | 0 | -2 | 53*
Cc1cc(=O)c2ccccc2n1Cc1ccccc1 | -22 | -5 | -10 | 44* | -2 | .
CN1N=C(/C=C/c2ccccc2)CCC1=O | 39 | 7 | -1 | 0 | 1 | .
COc1ccc(CN2C[C@@H](C)[C@H](OC)CN(C)C(=O)c3ccc(NC(=O)c4nc5ccccc5s4)cc3OC[C@H]2C)cc1 | . | . | . | . | 6 | 64*
COC(=O)c1cc(-c2cccc(C(F)(F)F)c2)c(=O)n2c1CCC2 | . | 0 | . | . | . | .
O=C(NC1CCCCC1)N1CC(=O)N2[C@H](CO)[C@@H](c3ccc(-c4cccc(F)c4)cc3)[C@@H]2C1 | . | . | . | -1 | 0 | .
O=C(OCc1ccccc1F)c1ccc2c(c1)-c1ccccc1C2=O | ? | . | -1 | 0 | 8 | 44*
COc1ccc2c3c([nH]c2c1)[C@@H](CO)N(C(=O)NC1CCCC1)CC31CN(C(=O)Nc2cccc(F)c2)C1 | . | . | . | 0 | 2 | .
CSc1ccc(-c2cc3c(c4c2ccn4C)C2CCC3C2)cc1 (stereo unspecified) | . | -5 | -3 | 0 | 7 | 1
O=C(Cn1nnc2ccccc21)c1ccc(Br)cc1 | 48 | 4 | 22 | 0 | -1 | 14
Cc1c(O)ccc(C(=O)COc2ccc(F)cc2)c1O | ? | 2 | . | . | . | 80*
C[C@H](CO)N1C[C@H](C)[C@H](CN(C)C(=O)c2cnccn2)Oc2ncc(C#Cc3ccccn3)cc2C1=O | . | . | . | 0 | -5 | -1
O=C1C(=O)c2c(C(=O)c3ccccc3)coc2-c2ccccc21 | 29 | -1 | 27 | -1 | 15 | 67*
CCN(CC)S(=O)(=O)c1ccc(C(=O)NNC2=NS(=O)(=O)c3ccccc32)cc1 | 4 | 0 | -1 | 0 | 2 | -5
COc1ccc2nc(NC(=O)C3CCCO3)sc2c1 (stereo unspecified) | 43 | 4 | 11 | 0 | 1 | .
COc1ccc(NC(=O)c2cc3ccccc3cc2OC)cc1OC | 21 | 1 | -1 | 0 | 2 | .
Nc1ccccc1NC1=CC(=O)CC(c2ccco2)C1 (stereo unspecified) | -15 | 7.9* | . | . | . | 14
COc1ccccc1N1CCN(Cc2cn[nH]c2-c2ccc(F)cc2)CC1 | 0 | -1 | -1 | 0 | 53* | -4
CCCCc1c(C)c2ccc(OCC(C)=O)cc2oc1=O | 78 | 5 | 4 | . | . | 63*
COc1cc(NC(=O)C(C)C)ccc1NC(=O)c1ccco1 | 91* | 3 | -2 | 1 | -1 | 17
C(=N\NCc1ccccc1)/c1ccc2ncccc2c1 | . | 3 | 31* | 0 | . | .
Cc1noc(C)c1CSCC(=O)N(C)CC(=O)Nc1ccc(Cl)c(Cl)c1 | 1 | 0 | -3 | 0 | -13 | -2
SMILES | MITF TRPM1 HTS | SMARCA2 act | Wnt bcat act | FGF22 binding | MLL AF4-AF9 inh | esBAF inh
O=C1N(Cc2cccc(Cl)c2)C[C@@H]2C[C@@H](c3ccccn3)N3CCC[C@@]123 | -2 | 0 | 33* | 0 | 5 | 0
Cc1ccc(S(=O)(=O)N2[C@@H](c3ccc(F)cc3)C(C(=O)O)=CC[C@H]2c2ccc(Cl)cc2)cc1 | 1 | -1 | -1 | 1.6* | -4 | -4
CO[C@@H]1CN(C)C(=O)c2cc(NC(=O)Nc3cccc(F)c3)ccc2OC[C@H](C)NC[C@@H]1C | . | . | . | 0 | 1 | 2
O=C(Nc1ccc2c(c1)OC1(CCCC1)O2)C1CC1 | 37 | -1 | . | . | . | 42*
CCNS(=O)(=O)c1c(C)cc(C)c(N(C)S(=O)(=O)c2ccccc2)c1C | -4 | -3 | -5 | 43* | -1 | .
CC(=O)N1CC2(C1)[C@H](c1ccc(-c3ccc(C#N)cc3)cc1)[C@@H](CO)N2C(=O)C1CC1 | . | . | . | 0 | 0 | .
O=C(NCCCn1ccnc1)c1ccc(Cl)cc1[N+](=O)[O-] | -12 | -2 | -6 | 43* | 0 | .
C[C@H](CO)N1C[C@H](C)[C@H](CN(C)Cc2ccc3c(c2)OCO3)Oc2ncc(-c3ccccc3)cc2C1=O | . | . | . | . | 4 | 0
O=C(NCC(=O)N1CCCC1)c1ccccc1F | 38 | 1 | -4 | 0 | -2 | 48*
COc1ccccc1C(=O)NC1CCCCN(Cc2ccc(Cl)cc2)C1=O (stereo unspecified) | . | -2 | . | . | . | .
Cn1c(=O)c(/C=C/c2ccccc2)nc2ccccc21 | 43 | 5 | 0 | . | . | .
COc1cccc(-c2cc(C(=O)N3C(C)CCCC3C)no2)c1 (stereo unspecified) | ? | 0 | . | . | . | 49*
COc1ccc2c3c(n(C)c2c1)[C@@H](CO)N(C(C)=O)CC31CCN(C(=O)C2CCOCC2)CC1 | . | . | . | 0 | -15 | .
CN(C)C(=O)C[C@@H]1CC[C@H]2[C@@H](COc3ccc(NC(=O)c4ccc(F)c(F)c4)cc3C(=O)N2C)O1 | . | . | . | 0 | 0 | -1
O=C(NC1Cc2ccccc2C1)[C@@H]1[C@@H](CO)[C@@H]2Cn3c(ccc(-c4ccccc4)c3=O)[C@H]1N2 | . | . | . | 0 | 1 | -1
CN1C(=O)c2cc(NC(=O)C3CCCC3)ccc2OC[C@H]2O[C@H](CC(=O)NCc3ccccc3F)CC[C@@H]21 | . | . | . | -1 | 0 | .
O=c1cc(-c2ccc(O)c(O)c2)oc2c1ccc1ccccc12 | 38 | -3 | 1 | 0 | -2 | -2
Clc1ccc(Nc2nc(-c3cccnc3)cs2)cc1 | 23 | 6 | . | . | . | 54*
C[C@H]1CN([C@@H](C)CO)C(=O)c2cc(C#CC3CCCCC3)cnc2O[C@@H]1CN(C)C(=O)c1ccncc1 | . | . | . | 0 | 1 | 4
COC(=O)[C@]1(CNS(=O)(=O)c2ccc(F)cc2)CC(=O)N(C)[C@@H]1c1ccccc1 | . | -1 | . | . | . | .
Cc1cc(NC(=O)c2ccccc2F)ncc1NC(=O)c1cccs1 | 58 | 2 | 12 | 0 | -1 | 50*
CCN1[C@@H]2c3ccc(-c4ccccc4F)c(=O)n3C[C@@H]2[C@@H](CO)[C@@H]1C(=O)NC1CCCC1 | . | . | . | 0 | 1 | 2
CC1=C(C(=O)OC(C)C)C(c2cn(-c3ccccc3)nc2-c2cccs2)NC(=O)N1 (stereo unspecified) | -8 | 0 | -1 | 44* | 6 | -3
N#C/C(=C\c1ccc(N2CCOCC2)o1)c1ccccc1 | 87* | 6 | 1 | 0 | -43 | 94*
